This excerpt belongs to a sample that is enriched for hits.
CD11b adhes enh = enhancers of CD11b/CD18 adhesion to fibrinogen, primary screen, K562 cells, luminescence; Integrin beta-2 (Homo sapiens) + Integrin alpha-M (Homo sapiens), P05107+P11215; ATPlite luminescence; activation, % at 10 µM; actives 0.07% (n = 93,000); AID 1499, 2009;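 active = 10 µM primary screen giving 50% or more activity, confirmed by 40% or more on retest at that dose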
Target sequence (P05107 whole entry, looked up, other chains not shown): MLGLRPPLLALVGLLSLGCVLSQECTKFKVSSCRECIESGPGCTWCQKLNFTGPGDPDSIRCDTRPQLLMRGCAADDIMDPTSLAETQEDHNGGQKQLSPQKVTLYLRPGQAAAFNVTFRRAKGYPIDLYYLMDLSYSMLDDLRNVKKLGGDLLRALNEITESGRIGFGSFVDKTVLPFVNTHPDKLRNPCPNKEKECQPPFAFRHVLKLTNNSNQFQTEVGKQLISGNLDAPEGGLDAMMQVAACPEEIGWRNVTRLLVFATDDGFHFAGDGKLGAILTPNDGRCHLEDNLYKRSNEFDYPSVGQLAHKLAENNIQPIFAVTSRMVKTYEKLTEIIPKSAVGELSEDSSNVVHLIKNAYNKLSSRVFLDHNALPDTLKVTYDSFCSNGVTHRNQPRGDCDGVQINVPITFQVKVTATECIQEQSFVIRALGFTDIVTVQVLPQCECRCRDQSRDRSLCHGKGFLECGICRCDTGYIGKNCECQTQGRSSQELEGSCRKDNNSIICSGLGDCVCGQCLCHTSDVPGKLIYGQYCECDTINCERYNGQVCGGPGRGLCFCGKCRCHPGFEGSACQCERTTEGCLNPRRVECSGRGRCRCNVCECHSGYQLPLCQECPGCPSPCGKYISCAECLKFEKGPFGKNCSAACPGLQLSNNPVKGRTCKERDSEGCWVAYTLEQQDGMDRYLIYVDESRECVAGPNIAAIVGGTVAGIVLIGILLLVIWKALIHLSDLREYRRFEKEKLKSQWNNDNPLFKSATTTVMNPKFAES
FAK inh = FAK kinase inhibitors, primary screen, biochemical | Focal adhesion kinase 1 (Homo sapiens), Q05397 | biochemical FAK kinase activity assay | inhibition, %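 (tested at 7 µM)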 | actives 0.84% (n = 97,000); in the data active = inhibition above about 19%
D1 mod = D1 CRE-luciferase signal change, two-sided – cell-based, HEK293 D1, dopamine EC30, D1 allosteric modulator project, primary screen; D(1A) dopamine receptor (Homo sapiens), P21728; actives 5.9% (n = 58,000); AID 641, 2007; dopamine EC30 potentiation; actives deviate in either direction; B-score at 10 µM;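 active = luminescence count or its row- and column-corrected plate score outside the 99.7% band of the plate's sample wells, on either side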
PTK2B oligo ant = antagonists of Pyk2 self-association, primary screen, Q293 cells, FERM NanoBiT luminescence, HTS | Protein-tyrosine kinase 2-beta (Homo sapiens), Q14289 | stronger effect = lower value | z-score (the deposit names both 25 µM and 10 µM) | actives 0.83% (n = 99,000);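 active = Z-score of -3 or lower, scaled per plate to the spread of control and sample wells; inactive = z-score above -3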;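 also: negative z-score means lost luminescence so less FERM oligomerization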
hDAT+cocaine = changed hDAT dopamine uptake under cocaine IC80, either direction, primary screen, cocaine antagonist project, cell-based, LLC-PK1 hDAT, [14C]-dopamine uptake, MLSMR. Sodium-dependent dopamine transporter (Homo sapiens), Q01959. LLC-PK1 hDAT cells, [14C]-dopamine uptake with cocaine IC80; actives deviate in either direction. B-score at 10 µM. actives 1.3% (n = 110,000). AID 449768, 2010;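 active = Z score or B-score, a plate-position-corrected score, falls beyond the plate's 99.7% confidence bounds, in either direction; inactive = both scores lie inside the 99.7% bounds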
CD11b adhes inh = inhibitors of CD11b/CD18 adhesion to fibrinogen, primary screen, K562 cells, luminescence | ATPlite luminescence; Mn2+ added to activate the integrin | inhibition, % at 10 µM | actives 0.54% (n = 93,000);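 active = primary inhibition of 50% or more at 10 µM, then 40% or more on retest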
D1 mod confirm = D1 receptor positive allosteric modulators, retest, confirmation, cell-based, HEK293 D1, CRE-luciferase, duplicate; shares compounds with D1 mod; dopamine EC30 potentiation; stronger effect = higher value; luminescence at 10 µM; actives 88% (n = 2,200); AID 642, 2007;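 active = luminescence in either of two replicates above the same-plate mean plus 3 SD of the low-dose dopamine control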
D1 ag no DA = D1 receptor agonism without dopamine, confirmation, mechanism study for D1 allosteric modulator project, cell-based, HEK293 D1, CRE-luciferase, secondary assay 1 | shares compounds with D1 mod | luminescence, no dopamine; stronger effect = higher value | luminescence at 10 µM | actives 0.8% (n = 1,900); in the data active = luminescence above about 3900
Isoprot counter = isoproterenol response counter-screen activity for D1 modulators; shares compounds with D1 mod; HEK293 D1 CRE-luciferase, isoproterenol EC30 counter-screen; calls only at 10 µM; actives 63% (n = 2,200); AID 647;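 active = luminescence in either replicate above plate mean of wells with a partly effective reference agonist dose plus 3 SD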;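 also: isoproterenol raises cAMP through native beta-adrenoceptor Gs so signal bypasses D1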
Of the large screens only hits and unclear results are named; the others gave an inactive call (follow-up assays come after a bar, where shown).

Cc1nc(N2CCOCC2)c2cc(-c3ccccc3)sc2n1	D1 mod 7.92 (no result: FAK inh) | D1 mod confirm 14040 | D1 ag no DA inactive | Isoprot counter active
CC(C)C(C)(C#N)NC(=O)CSc1nc2scc(-c3ccc(F)cc3)c2c(=O)n1Cc1ccccc1 (configuration not stated)	none (no result: FAK inh, D1 mod, PTK2B oligo ant, hDAT+cocaine)
O=C(Nc1cccnc1)c1ccccc1Oc1ccccc1	D1 mod 6.3 | D1 mod confirm 15336 | D1 ag no DA inactive | Isoprot counter active
CCOCC(=O)Nc1nnc(Cc2ccc(OC)c(OC)c2)s1	D1 mod 7.8 | D1 mod confirm 12160 | Isoprot counter active
CCOC(=O)c1cc2c(=O)n3ccccc3nc2n(C(C)C)c1=NC(=O)c1ccncc1	D1 mod 5.7 | D1 mod confirm 16620 | D1 ag no DA inactive | Isoprot counter active
Cc1ccc(-c2nn(C)c(=O)c3ccccc23)cc1S(=O)(=O)NCCO	D1 mod 4.14 | D1 mod confirm 6200 | D1 ag no DA inactive | Isoprot counter inactive
COc1ccc(-c2nnc3sc(C(C)N4C(=O)c5ccccc5C4=O)nn23)cc1 (configuration not stated)	D1 mod 9.3 (no result: CD11b adhes enh, PTK2B oligo ant, CD11b adhes inh) | D1 mod confirm 10292 | D1 ag no DA inactive | Isoprot counter active
Cc1cc(=O)[nH]c(SCC(=O)Nc2ccc(C(=O)O)cc2)n1	none (no result: D1 mod)
CCOc1ccc(C(=O)N2CCc3cc(OC)c(OC)cc3C2)cc1OCC	D1 mod 4.6 | D1 mod confirm 15188 | D1 ag no DA inactive | Isoprot counter active
CN(C)CCNc1oc(COc2ccc(Cl)cc2)nc1C#N	none
COc1cc(-c2c(C#N)c(N)nc3c2CCCC3)cc(OC)c1OC	none (no result: CD11b adhes enh, CD11b adhes inh)
CC(=O)Nc1nc2n(n1)C(c1ccccc1)C=C(c1ccccc1)N2 (configuration not stated)	D1 mod 3.42 | D1 mod confirm 6792 | D1 ag no DA inactive | Isoprot counter inactive
O=C(c1ccc(Cl)s1)N1CCN(c2ccccc2)CC1	none (no result: CD11b adhes enh, FAK inh, PTK2B oligo ant, CD11b adhes inh)
Cc1ccc2nc(-c3ccc(NC(=O)C4CCCO4)cc3)[nH]c2c1 (configuration not stated)	none (no result: D1 mod)
CC(=O)Nc1nc(CC(C)C)cc(-c2ccco2)c1C#N	D1 mod 9.7 | D1 mod confirm 15584 | Isoprot counter active
CCCNC(=O)N1CCC(C(=O)c2cccc(F)c2)CC1	none (no result: D1 mod)
O=c1[nH]c(C2CCCN(S(=O)(=O)c3ccccc3)C2)nc2c1nnn2Cc1ccccc1 (configuration not stated)	D1 mod 4.22 | D1 mod confirm 10532 | Isoprot counter active
O=S(=O)(c1ccc(Cl)s1)N1CCCc2cccc(O)c21	none (no result: D1 mod)
O=C(CSc1nc(Nc2ccccc2)nc(N2CCOCC2)n1)N1CCc2ccccc21	none
CCOc1ccc(S(=O)(=O)NCc2ccc(F)cc2)c2cccnc12	D1 mod 10.3 (no result: CD11b adhes enh, CD11b adhes inh) | D1 mod confirm 10944 | Isoprot counter active
Cc1ccccc1OCCNC(=O)CNC(=O)c1ccccc1O	none
CCCNC(=O)[C@H](Cc1c[nH]c2ccccc12)NC(=O)c1ccccc1Cl	none (no result: FAK inh, D1 mod, PTK2B oligo ant, hDAT+cocaine)
N#Cc1nc(-c2ccccc2F)oc1N1CCCC1	D1 mod 6.39 | D1 mod confirm 11832 | D1 ag no DA inactive | Isoprot counter active
CN(C)c1ccc([C@@H]2[C@@H]([N+](=O)[O-])[C@H]3C=Cc4ccccc4N3[C@H]2C(=O)c2ccc(Cl)cc2)cc1	none (no result: FAK inh, D1 mod, PTK2B oligo ant, hDAT+cocaine)
CCC(c1nnnn1CCOC)N(Cc1ccc(C)cc1)Cc1cc2cc(OC)ccc2[nH]c1=O (configuration not stated)	D1 mod 5.8 | D1 mod confirm 14016 | D1 ag no DA inactive | Isoprot counter active
CC(=O)/C(=C/N(C)C)Sc1ccc(C)cc1	none (no result: D1 mod)
Cc1cc(C)cc(Nc2ncc3c(n2)CC(c2ccco2)CC3=O)c1 (configuration not stated)	D1 mod 4.75 | D1 mod confirm 7924 | D1 ag no DA inactive | Isoprot counter active
CCOC(=O)c1c(-c2cccs2)csc1NC(=O)CSc1ncn[nH]1	D1 mod 3.35 (no result: CD11b adhes enh, CD11b adhes inh) | D1 mod confirm 11080 | D1 ag no DA inactive | Isoprot counter inactive
COc1ccc(C2/C=C\CNCC(=O)N2Cc2ccc(F)cc2)cc1 (configuration not stated)	none (no result: CD11b adhes enh, FAK inh, D1 mod, PTK2B oligo ant, CD11b adhes inh)
Nc1nnc(-c2ccccc2)c(-c2ccccc2)n1	D1 mod 19.8 | D1 mod confirm 20640 | D1 ag no DA inactive | Isoprot counter active
O=C(CSc1nc(Nc2ccccc2)nc(N2CCOCC2)n1)N1CCCC1	D1 mod 5.57 | D1 mod confirm 9432 | D1 ag no DA inactive | Isoprot counter active
COc1ccc(C2CC(c3ccc(Cl)cc3Cl)Nc3nc(N)nn32)cc1 (configuration not stated)	D1 mod 3.09 (no result: PTK2B oligo ant) | D1 mod confirm 6116 | D1 ag no DA inactive | Isoprot counter inactive
CCn1c2ccccc2c2nnc(SCC(=O)OCN3C(=O)c4ccccc4C3=O)nc21	none
Cc1ccccc1NC(=O)CSc1nc(Nc2ccccc2)nc(N2CCOCC2)n1	none
CC(C)CCn1c(Sc2nc3ccccc3s2)nc2c1c(=O)[nH]c(=O)n2C	D1 mod 21.2 | D1 mod confirm 19816 | D1 ag no DA inactive | Isoprot counter active
Cc1c(Cl)cccc1-n1c(SCC(=O)NCc2ccccc2Cl)nnc1-c1ccncc1	none (no result: CD11b adhes enh, D1 mod, CD11b adhes inh)
CC1(c2nnc(-c3cccc(Cl)c3)o2)CC(c2cccc(Cl)c2)=NO1 (configuration not stated)	none (no result: CD11b adhes enh, FAK inh, D1 mod, PTK2B oligo ant, CD11b adhes inh)
CCc1nc(N)c(C#N)c(-c2ccncc2)c1C	D1 mod 4.35 | D1 mod confirm 15468 | D1 ag no DA inactive | Isoprot counter inactive
Nc1nc2n(n1)C(c1cccs1)CC(c1ccccc1)N2 (configuration not stated)	D1 mod 14.1 | D1 mod confirm 13800 | Isoprot counter active
CCC1CCCCN1C(=O)CSc1nnc(CNC(=O)COc2ccc(Cl)cc2)o1 (configuration not stated)	none
CC1(C)C(c2ccccc2)=NC(c2ccc(F)cc2)N1O (configuration not stated)	none
COc1ccccc1OCCSc1nc2ccccc2c(=O)[nH]1	none

Source: PubChem BioAssay
